Screening results: PubChem, National Center for Advancing Translational Sciences (NCATS)
This is a sample that favours compounds with a hit; in the whole collection about 19% have one here.
ASM inhibitor: Inhibitors of Secretory Acid Sphingomyelinase (S-ASM): qHTS; 0.006% of 340,000 active; Sphingomyelin phosphodiesterase (Homo sapiens), P17405; AID 504937, 2011; placental ASM, HMU-PC fluorogenic substrate, 60 min; Potency, µM (top dose mostly 57.5 µM), for the others: top-dose activity change, negative = inhibition, most hits filed as inhibitors; note: potency is the fitted concentration of half-maximal effect
Target sequence (P17405 47-631 limits assumed): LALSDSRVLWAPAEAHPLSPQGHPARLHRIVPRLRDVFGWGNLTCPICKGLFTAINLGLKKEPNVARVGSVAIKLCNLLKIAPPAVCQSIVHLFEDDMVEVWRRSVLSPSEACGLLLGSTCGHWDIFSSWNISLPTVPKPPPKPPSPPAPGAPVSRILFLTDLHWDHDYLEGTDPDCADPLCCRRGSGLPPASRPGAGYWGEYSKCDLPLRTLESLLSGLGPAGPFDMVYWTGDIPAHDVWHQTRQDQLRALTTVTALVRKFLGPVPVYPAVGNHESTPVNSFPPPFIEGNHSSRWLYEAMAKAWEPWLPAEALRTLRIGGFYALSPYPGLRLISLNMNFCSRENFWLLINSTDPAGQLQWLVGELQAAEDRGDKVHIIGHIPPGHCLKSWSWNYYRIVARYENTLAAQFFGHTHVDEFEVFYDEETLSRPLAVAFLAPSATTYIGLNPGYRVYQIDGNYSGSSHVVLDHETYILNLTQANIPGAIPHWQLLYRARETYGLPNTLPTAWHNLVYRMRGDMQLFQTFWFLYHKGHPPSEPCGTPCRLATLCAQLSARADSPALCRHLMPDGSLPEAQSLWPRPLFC
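Fluorescence read-out (Ex 386 nm, Em 447 nm) after stopping the reaction at pH 10. Enzyme: ASM from human placenta; substrate HMU-PC0, 9 uM final; 60 min, 37 °C. Compound preincubation 10 min, ambient temperature.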
HepG2 tox: qHTS for Inhibitors of TGF-b: Cytotox Counterscreen. HepG2 CAGA-GFP viability, ATP luminescence, 18 h. Potency, µM (titrated, usually from 46.1 µM), inactives show at the highest dose activity change, negative = cytotoxicity, actives largely listed as cytotoxic. 0.76% of 410,000 active. AID 588856, 2011; note: potency is the fitted concentration of half-maximal effect
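CellTiter-Glo luminescence gave cytotoxicity after 18 hours at 37 degrees C. The cells were HepG2 CAGA-GFP in 1% FBS DMEM, stimulated with 500 pg/mL TGF-beta after compound addition. %Activity was normalised to no-cell wells (complete cell-killing) and DMSO (no toxicity), and curves were fitted and classified.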
TDP1 cell noCPT: qHTS for Inhibitors of human tyrosyl-DNA phosphodiesterase 1 (TDP1): qHTS in cells in absence of CPT; DT40 Tdp1-/- hTDP1 cells, no CPT, ATP luminescence, 48 h; Potency, µM (top dose mostly 46.2 µM), for inactives: top-dose activity change, negative = growth inhibition, most hits filed as inhibitors; 15% of 420,000 active; AID 686978, 2013; note: potency is the fitted concentration of half-maximal effect; % is set by controls: 0 for no effect and ±100 for the full control effect; nearly all actives have a fitted effect of over 55% in size
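A cellular qHTS used chicken DT40 cells lacking endogenous Tdp1 but carrying stably transfected human TDP1. Compounds were applied without camptothecin, and cell growth kinetics were judged by ATP-dependent luminescence after ≥48 hr.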
TGFb inhibitor: qHTS for Inhibitors of TGF-b; HepG2 CAGA-GFP TGF-b/SMAD3 reporter, GFP fluorescence, 18 h; TGF-beta stimulated, 500 pg/mL final; Potency, µM (highest dose often 46.1 µM), for the others: top-dose activity, negative = inhibition, hits mostly inhibitors; 1.2% of 410,000 active; note: potency is the fitted concentration of half-maximal effect; % is set by controls: 0 for no effect and ±100 for the full control effect; nearly all actives have a fitted effect of over 65% in size
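First, reporter cells (HEPG2 CAGA-GFP) rested 2 h at 37 degrees C. Next, compounds were pinned in and TGF-beta added to 500 pg/mL final. After 18 h, GFP was imaged per cell and summed per well.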
DT40 TDP1 CPT: qHTS for Inhibitors of human tyrosyl-DNA phosphodiesterase 1 (TDP1): qHTS in cells in presence of CPT; chicken DT40 Tdp1-/-;hTDP1 cells + 20 nM CPT, ATP luminescence, 48 h; Potency, µM (highest dose often 46.2 µM), for the others: at the top dose activity change, negative = growth inhibition, most hits filed as inhibitors; 12% of 420,000 active; AID 686979, 2013; note: potency is the fitted concentration of half-maximal effect; % is set by controls: 0 for no effect and ±100 for the full control effect; nearly all actives have a fitted effect of over 55% in size
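Cell growth measured by CellTiter-Glo luminescence after a minimum 48 h, 37 C compound exposure with 20 nM CPT in Tdp1-knockout DT40 cells stably expressing hTDP1, seeded 400/well; qHTS titration format.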
IL-1B inflam inh: qHTS for Inhibitors of Inflammasome Signaling: IL-1-beta AlphaLISA Primary Screen; THP-1 LPS/ATP IL-1B secretion, AlphaLISA, 16 h; stronger effect = lower value; activity change, % at 57.5 µM; 4.7% of 360,000 active; in the data active = activity change below about -50%; inconclusive = mostly about -30% to -49%; note: % is set by controls: 0 for no effect and ±100 for the full control effect
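THP-1 cells pretreated 1 hr with compounds (up to 57.5 uM final), then stimulated with LPS (250 ng/mL final) plus ATP (1.25 mM final); secreted IL-1B measured by AlphaLISA after 16 hr, decreased signal indicating inhibition.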
* hit, by the source's call; u = inconclusive; x = not tested or not shown; [ ] = another dose, or the depositor's remark. Unless noted, calls come from the whole dose curve; as a rule, active = well fitted curve in the direction sought with a large enough effect; inconclusive = small, poorly fitted or top-dose-only effect, or another doubt; inactive = no such curve, though single readings can be large; an effect the other way counts as inactive or inconclusive.

SMILES	ASM inhibitor	HepG2 tox	TDP1 cell noCPT	TGFb inhibitor	DT40 TDP1 CPT	IL-1B inflam inh
COC(=O)c1c(NC(=O)c2ccccc2)sc2c1CC(C)(C)NC2(C)C	5%	5%	-1%	15%	-24%	-3
CCc1nc2ccc(C(=O)NCCOc3ccc(OC)cc3)cn2c1N(CCN(C)C)CC1CC1	x	-28%	u	2%	u	u
CCOC(=O)c1ccc(N2C(=O)c3n[nH]c(-c4cccs4)c3C2c2ccc(C)cc2)cc1 (stereo unspecified)	x	-15%	-2%	25%	1%	x
COc1ccc2c(c1)c(=O)c(C(=O)c1ccc(C)c(C)c1)cn2CC(=O)Nc1ccc2c(c1)OCCO2	x	-20%	u	-27%	-23%	x
COc1cccc(-c2csc(NC(=O)Nc3ccccc3)n2)c1	-20%	-49%	2.3µM*	u	7.3µM*	-22
COc1cccc(-c2ccnc(-n3ncc(C(=O)NCc4cccnc4)c3C3CC3)n2)c1	x	x	u	x	-9%[9.04 µM]	x
CCc1ccc(CNC(=O)CSc2c3c(nc4ccc(Cl)cc24)CCCC3)cc1	x	-18%	u	-19%	-23%	x
O=C(O)c1cc(N2C(=O)CCC2=O)ccc1Cl	4%	-2%	-1%	-2%	4%	6
O=S(=O)(NCC1CCCN(Cc2ccccc2)C1)c1cccc2cccnc12 (stereo unspecified)	3%	-20%	-4%	-7%	-2%	u
O=C1NC(=S)S/C1=C\c1cc(Cl)cc(Cl)c1O	-13%	2%	u	u	u	-2
COc1cc(NC(=O)CN2CCC(Cc3ccccc3)CC2)c(C)cc1[N+](=O)[O-]	-1%	-3%	8.2µM*	0%	7.3µM*	17
O=C(CCC1CCN(C(=O)C2CC=CCC2)CC1)Nc1ccccc1 (stereo unspecified)	x	-19%	21µM*	-9%	u	18
O=C(Nc1ccccc1)Nc1nc(-c2ccc(F)c(F)c2)cs1	-4%	4%	2.9µM*	u	5.8µM*	15
c1ccc(SC23CC4CC(CC(C4)C2)C3)nc1	x	-5%	-26%	-11%	-12%	3
CC1=CC(C)(C)NC(=S)N1c1ccc([N+](=O)[O-])cc1	-3%	2%	21µM*	-1%	29µM*	-2
O=C(O)c1ccc(-n2nc(-c3ccccc3O)nc2-c2ccccc2O)cc1	x	x	21µM*	x	u	x
COCCN(Cc1cc2cc3c(cc2nc1Cl)OCO3)C(=O)Nc1ccc(OC)cc1	-9%	5%	10µM*	-3%	u	13
CC1(c2cccc(Br)c2)NC(=O)N(CC(=O)Nc2cccnc2Cl)C1=O (stereo unspecified)	2%	9%	-2%	11%	8%	20
CC1(C)N=C(N)N=C(N)N1c1ccc(Oc2ccc(Cl)cc2)c(Cl)c1	-4%	-33%	1.5µM*	u	2.6µM*	-86*
CCN1C(=O)CC(N2CCC(C(=O)OC)CC2)C1=O (stereo unspecified)	2%	3%	-17%	-4%	13%	10
Cc1ccc2nc(/C(C#N)=C/c3ccc(-c4cccc([N+](=O)[O-])c4)o3)[nH]c2c1	-10%	13%	u	3%	u	0
COc1cc(-c2nnc(SCC(=O)NCc3ccccc3Cl)o2)cc(OC)c1OC	x	0%	u	3%	u	x
Cc1csc2nc(COc3ccc(NC(=O)COc4ccccc4F)cc3)cc(=O)n12	x	1%	15µM*	-4%	u	x
CC(=O)c1cccc(Nc2ccc(Br)cc2)c1	x	-5%	u	-26%	u	1
COc1ccc(NC(=O)CSC2=Nc3ccccc3C3=NC(CCC(=O)NCc4ccc(F)cc4)C(=O)N23)cc1Cl (stereo unspecified)	x	-43%	15µM*	-25%	u	x
SMILES	ASM inhibitor	HepG2 tox	TDP1 cell noCPT	TGFb inhibitor	DT40 TDP1 CPT	IL-1B inflam inh
NS(=O)(=O)c1ccc(CCNC(=O)c2ccc3nc(CCc4ccccc4)oc3c2)cc1	x	6%	-8%	-1%	u	x
Clc1cccc(CSc2nnc(-c3ccccn3)n2Cc2ccco2)c1	-2%	-25%	16µM*	-22%	16µM*	-19
O=S(=O)(NCC1CCCO1)c1ccc(S(=O)(=O)N(Cc2ccccc2F)C2CCCCC2)cc1 (stereo unspecified)	-10%	-27%	u	u	13µM*	-8
CC(=O)c1ccc(NC(=O)c2sc3nc(N4CCOCC4)c4c(c3c2N)CCCC4)cc1	-3%	5%	21µM*	-7%	u	-8
COc1ccccc1NC(=O)c1ccc(NC(=O)CN(C)Cc2ccccc2F)cc1	-2%	-8%	23µM*	-7%	-8%	x
Cc1ncc(CO)c(/C=N/N=C/c2ccccc2O)c1O	26%	-36%	-12%	-4%	-15%	-11
CNC(=O)C1CCC(Cn2c(=O)c3sccc3n(CC(=O)NCc3ccc(OC)cc3)c2=O)CC1 (stereo unspecified)	x	3%	2%	-15%	-20%	x
COc1ccc(O)c(-c2cc(-c3ccc(F)cc3)n[nH]2)c1	-2%	-15%	u	u	-25%	-51*
N#Cc1ccc2sn(-c3ccccc3)c(=O)c2c1	x	-40%	4.6µM*	u	3.7µM*	19
CCN(CC)S(=O)(=O)c1cccc(NC(=O)CNc2cccc(S(=O)(=O)N3CCCC3)c2)c1	-1%	-11%	1.2µM*	-21%	1µM*	-9
O=C(NCC1CCCO1)c1ccc(COc2ccccc2)o1 (stereo unspecified)	-2%	0%	-27%	-7%	1%	0
CCCCNC(=S)N/N=C/c1sccc1C	-4%	-87%	1.5µM*	-3%	0.92µM*	-8
